Laboratory results reported in PubChem BioAssay (NCI).
Compounds without any hit were thinned out: in the full panel of roughly 79,000, 15% have a hit. Active and inactive are the calls of the source. Rule as the data show it: active = growth inhibition above about 70%; inactive = the rest.

Experiments:
[1] = NCI Yeast Anticancer Drug Screen. Data for the rad52 strain (AID 147);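 also: 0% = growth of vehicle-treated control cultures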; details: S. cerevisiae rad52 mutant growth inhibition, stronger effect = higher value
Procedure, shortened: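 Screen used a yeast mutant impaired in DNA repair. After compound exposure, growth was measured. Values reflect inhibition compared with vehicle-treated cells.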

[2] = NCI Yeast Anticancer Drug Screen. Data for the wt1 strain (AID 149);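 also: 0% = growth of vehicle-treated wt1 cultures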; details: S. cerevisiae wt1 strain (SPY 50644) growth inhibition, stronger effect = higher value
Procedure, shortened: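 Measured: growth of wt1 yeast under compound versus vehicle treatment, reported as inhibition.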

[3] = NCI Yeast Anticancer Drug Screen. Data for the rad50EPP+ strain (AID 151);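 also: 0% = growth of vehicle-treated control cultures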; details: S. cerevisiae rad50 mutant strain, stronger effect = higher value
Procedure, shortened: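 Exposing the rad50EPP+ strain to each compound, growth was compared with vehicle-only cultures to give inhibition.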

[4] = NCI Yeast Anticancer Drug Screen. Data for the mgt1 strain (AID 153); details: S. cerevisiae mgt1 mutant growth inhibition, stronger effect = higher value
Procedure, shortened: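 Genetically defined yeast (mgt1) treated with compound; inhibition of growth expressed against vehicle-treated controls.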

[5] = NCI Yeast Anticancer Drug Screen. Data for the rad50 strain (AID 155);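 also: 0% = growth of vehicle-only cultures of the same strain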; details: S. cerevisiae rad50 strain growth inhibition, stronger effect = higher value
Procedure, shortened: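 Growth of the mutant yeast was measured after compound exposure and referenced to vehicle-treated cultures.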

[6] = NCI Yeast Anticancer Drug Screen. Data for the mec2-1 strain (AID 157); details: S. cerevisiae mec2-1 strain, stronger effect = higher value
Procedure, shortened: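 Readout is yeast growth inhibition, normalised to vehicle-treated controls, in the mec2-1 strain exposed to compound.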

[7] = NCI Yeast Anticancer Drug Screen. Data for the rad14 strain (AID 159);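 also: 0% = growth of vehicle-treated control cultures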; details: S. cerevisiae rad14 strain growth inhibition, stronger effect = higher value
Procedure, shortened: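 Here, inhibition of yeast growth was measured after compound exposure, using a strain with a genetic defect in DNA damage repair and vehicle-treated cultures as the reference.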

[8] = NCI Yeast Anticancer Drug Screen. Data for the sgs1 mgt1 strain (AID 161);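 also: 0% = growth of cultures given vehicle only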; details: S. cerevisiae sgs1 mgt1 strain, stronger effect = higher value
Procedure, shortened: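 Compounds are added to genetically altered yeast, and growth is compared with cultures given vehicle alone to give percent inhibition.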

[9] = NCI Yeast Anticancer Drug Screen. Data for the CLN2oe strain (AID 163);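 also: 0% = growth of vehicle-only control cultures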; details: S. cerevisiae CLN2oe strain, stronger effect = higher value
Procedure, shortened: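 Values reflect how much compound exposure reduced yeast growth, referenced to vehicle-exposed cells. Assay organism is a strain with a defined genetic change affecting cell-cycle control.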

[10] = NCI Yeast Anticancer Drug Screen. Data for the cln2 rad14 strain (AID 165);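 also: 0% = growth equal to vehicle treated cultures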; details: S. cerevisiae cln2 rad14 strain, stronger effect = higher value
Procedure, shortened: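 Relative to vehicle controls, growth inhibition of compound-treated cln2 rad14 yeast was recorded.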

[11] = NCI Yeast Anticancer Drug Screen. Data for the bub3 strain (AID 167); details: S. cerevisiae bub3 mutant strain, stronger effect = higher value
Procedure, shortened: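 Whole-cell yeast assay. The mutant strain was incubated with compounds, and growth inhibition was determined by comparison with vehicle-treated cells.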

[12] = NCI Yeast Anticancer Drug Screen. Data for the wt2 strain (AID 169);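 also: 0% = growth of vehicle-treated yeast cultures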; details: S. cerevisiae wt2 strain growth inhibition, stronger effect = higher value
Procedure, shortened: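 Values express reduction in yeast growth under compound treatment, referenced to vehicle-treated cells.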

[13] = NCI Yeast Anticancer Drug Screen. Data for the mlh1 strain (AID 171);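 also: 0% = growth of vehicle-treated control cultures of the same strain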; details: S. cerevisiae mlh1 strain growth inhibition, stronger effect = higher value
Procedure, shortened: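 Steps: expose the defined-mutant yeast strain to compound; expose a parallel culture to vehicle; measure growth; express compound effect as inhibition relative to the vehicle culture.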

[14] = NCI Yeast Anticancer Drug Screen. Data for the sgs1 strain (AID 173);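 also: 0% = growth of vehicle-only control cultures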; details: S. cerevisiae sgs1 mutant, stronger effect = higher value
Procedure, shortened: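 Treat defined-mutant yeast with compound; measure growth; calculate inhibition relative to vehicle-treated cells.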

[15] = NCI Yeast Anticancer Drug Screen. Data for the mlh1 rad18 strain (AID 175); details: S. cerevisiae mlh1 rad18 strain growth inhibition, stronger effect = higher value
Procedure, shortened: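 Test agents were incubated with a yeast strain of defined genotype (DNA damage repair defect). Inhibition of growth was derived by comparison with vehicle-exposed cultures.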

[16] = NCI Yeast Anticancer Drug Screen. Data for the rad18 strain (AID 177); details: S. cerevisiae rad18 mutant growth inhibition, stronger effect = higher value
Procedure, shortened: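 A genetically defined yeast mutant impaired in DNA damage repair was treated with test compounds, then its growth was measured against cultures receiving vehicle alone.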

[17] = at 5.0 µM (retest, dose inferred, filed as 0.5)
[18] = at 50.0 µM (retest, dose inferred, filed as 5.0)

Measured: growth inhibition

CCCCNC1CCC2(SCCS2)c2[nH]c3ccccc3c21 (stereo unspecified)
inactive: [1]; at 1.2 µM 2% | [1]; at 3.7 µM 5% | [1]; at 11.0 µM 3% | [1]; at 33.0 µM 4% | [1]; at 100.0 µM 5% | [2]; at 1.2 µM 1% | [2]; at 3.7 µM 1% | [2]; at 11.0 µM 0% | [2]; at 33.0 µM 1% | [2]; at 100.0 µM 6% | [3]; at 1.2 µM -2% | [3]; at 3.7 µM -1% | [3]; at 11.0 µM -2% | [3]; at 33.0 µM -4% | [3]; at 100.0 µM 7% | [4]; at 1.2 µM 2% | [4]; at 3.7 µM -2% | [4]; at 11.0 µM 7% | [4]; at 33.0 µM -5% | [4]; at 100.0 µM 7% | [5]; at 1.2 µM 2% | [5]; at 3.7 µM 3% | [5]; [17] 9% | [5]; at 11.0 µM -7% | [5]; at 33.0 µM 3% | [5]; [18] 49% | [5]; at 100.0 µM 6% | [6]; at 1.2 µM 10% | [6]; at 3.7 µM -1% | [6]; [17] 4% | [6]; at 11.0 µM -2% | [6]; at 33.0 µM -4% | [6]; [18] -14% | [6]; at 100.0 µM 7% | [7]; at 1.2 µM 6% | [7]; at 3.7 µM 0% | [7]; at 11.0 µM 4% | [7]; at 33.0 µM 1% | [7]; at 100.0 µM 9% | [8]; [17] -5% | [8]; [18] 21% | [9]; at 1.2 µM 10% | [9]; at 3.7 µM -4% | [9]; at 11.0 µM 0% | [9]; at 33.0 µM -1% | [9]; at 100.0 µM 6% | [10]; [17] -7% | [10]; [18] 31% | [11]; at 1.2 µM -6% | [11]; at 3.7 µM 1% | [11]; [17] -16% | [11]; at 11.0 µM 6% | [11]; at 33.0 µM -1% | [11]; [18] 17% | [11]; at 100.0 µM 3% | [12]; at 1.2 µM 1% | [12]; at 3.7 µM 2% | [12]; at 11.0 µM 3% | [12]; at 33.0 µM 3% | [12]; at 100.0 µM 8% | [13]; at 1.2 µM 5% | [13]; at 3.7 µM -2% | [13]; at 11.0 µM 4% | [13]; at 33.0 µM -1% | [13]; at 100.0 µM 6% | [14]; at 1.2 µM 0% | [14]; at 3.7 µM -2% | [14]; at 11.0 µM -1% | [14]; at 33.0 µM -3% | [14]; at 100.0 µM 3% | [15]; [17] 1% | [15]; [18] 21% | [16]; at 1.2 µM 2% | [16]; at 3.7 µM -4% | [16]; at 11.0 µM -4% | [16]; at 33.0 µM -18% | [16]; at 100.0 µM 4%
active: [5]; at 50.0 µM 87.3% | [6]; at 50.0 µM 91.2% | [8]; at 50.0 µM 85.2% | [10]; at 50.0 µM 89.5% | [11]; at 50.0 µM 88.2% | [15]; at 50.0 µM 84.7%

CC1OC(O[C@H]2/C=C/C=C/C=C/C=C/C=C/C=C/C=C/[C@H](C)[C@@H](O)[C@@H](C)[C@H](C)OC(=O)C[C@H](O)C[C@H](O)CC[C@@H](O)[C@H](O)C[C@H](O)C[C@]3(O)C[C@H](O)[C@@H](C(=O)O)[C@H](C2)O3)C(O)C(N)C1O (stereo partly specified)
inactive: [1]; at 1.2 µM 2% | [1]; at 3.7 µM 45% | [2]; at 1.2 µM 2% | [2]; at 3.7 µM 13% | [3]; at 1.2 µM 25% | [4]; at 1.2 µM 17% | [4]; at 3.7 µM 57% | [5]; at 1.2 µM 19% | [5]; at 3.7 µM 61% | [5]; [17] 18% | [6]; at 1.2 µM -2% | [6]; at 3.7 µM 28% | [6]; [17] 32% | [7]; at 1.2 µM 2% | [7]; at 3.7 µM 23% | [8]; [17] 25% | [9]; at 1.2 µM 2% | [9]; at 3.7 µM 23% | [10]; [17] 50% | [11]; at 1.2 µM -19% | [11]; at 3.7 µM 19% | [11]; [17] 14% | [12]; at 1.2 µM -65% | [12]; at 3.7 µM -3% | [13]; at 1.2 µM 7% | [14]; at 1.2 µM 10% | [14]; at 3.7 µM 50% | [15]; [17] 47%
active: [1]; at 11.0 µM 98% | [1]; at 33.0 µM 98% | [1]; at 100.0 µM 98% | [2]; at 11.0 µM 98% | [2]; at 33.0 µM 98% | [2]; at 100.0 µM 98% | [3]; at 3.7 µM 97% | [3]; at 11.0 µM 99% | [3]; at 33.0 µM 99% | [3]; at 100.0 µM 98% | [4]; at 11.0 µM 98% | [4]; at 33.0 µM 99% | [4]; at 100.0 µM 98% | [5]; at 11.0 µM 98% | [5]; at 33.0 µM 98% | [5]; [18] 99% | [5]; at 50.0 µM 99.1% | [5]; at 100.0 µM 97% | [6]; at 11.0 µM 98% | [6]; at 33.0 µM 98% | [6]; [18] 99% | [6]; at 50.0 µM 99.4% | [6]; at 100.0 µM 98% | [7]; at 11.0 µM 95% | [7]; at 33.0 µM 97% | [7]; at 100.0 µM 98% | [8]; [18] 99% | [8]; at 50.0 µM 99.2% | [9]; at 11.0 µM 98% | [9]; at 33.0 µM 98% | [9]; at 100.0 µM 98% | [10]; [18] 99% | [10]; at 50.0 µM 99.1% | [11]; at 11.0 µM 98% | [11]; at 33.0 µM 98% | [11]; [18] 99% | [11]; at 50.0 µM 98.8% | [11]; at 100.0 µM 98% | [12]; at 11.0 µM 96% | [12]; at 33.0 µM 98% | [12]; at 100.0 µM 98% | [13]; at 3.7 µM 78% | [13]; at 11.0 µM 98% | [13]; at 33.0 µM 98% | [13]; at 100.0 µM 98% | [14]; at 11.0 µM 99% | [14]; at 33.0 µM 99% | [14]; at 100.0 µM 99% | [15]; [18] 99% | [15]; at 50.0 µM 98.7%
